Experimental data: PubChem BioAssay AID2017 (National Center for Advancing Translational Sciences (NCATS), 2009)
Results filed as inconclusive are left out. The source made the active and inactive calls. Calls come from the whole dose curve; as a rule, active = well fitted curve in the direction sought with a large enough effect; inconclusive = small, poorly fitted or top-dose-only effect, or another doubt; inactive = no such curve, though single readings can be large or run the other way.

system: 4-diphosphocytidyl-2-C-methyl-D-erythritol kinase IspE (bacterial, species not stated); assay: Confirmatory Assay for Inhibitors of Human Galactokinase (GALK): CDP-Me assay counterscreen; conditions: ATP depletion, Kinase-Glo luminescence; series mostly up to 115 µM
Outline: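 Luminescent read-out of ATP remaining (Kinase-Glo Plus) after 1 h at room temperature. Reaction: 0.25 ug/mL CDP-Me kinase, ATP 15 uM, CDP-ME 30 uM, HEPES pH8.0 buffer containing MgCl2, KCl, DTT and BSA.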

SMILES | outcome
O=C1C(C2=C(O)c3ccccc3C2=O)=Nc2ccccc21 | inactive
CC1=NN(c2ccccc2)C(=O)/C1=C/c1c(O)n(-c2ccc(F)c(Cl)c2)[nH]c1=O | inactive
Cc1ccc(F)c(NC(=O)/C(C#N)=C(\O)c2ccc(C(C)(C)C)cc2)c1 | inactive
Cc1snc(S(=O)(=O)/C(C#N)=N/Nc2cccc(C(F)(F)F)c2)c1C#N | inactive
O=c1[nH]c(/C=C/c2ccc([N+](=O)[O-])cc2)c([N+](=O)[O-])c(=O)[nH]1 | inactive
COc1cc(/C=C2\C(=O)ON=C2c2ccccc2)cc(Br)c1O | inactive
N#C/C(=C\c1coc2ccc(O)cc2c1=O)C(=O)Nc1nc2ccccc2s1 | inactive
Cc1nn(Cc2noc(C(=O)NCC3CCCO3)n2)c(C)c1Br (stereo unspecified) | inactive
O=C1C(Cl)=C(N2CCC(C(=O)O)CC2)C(=O)c2ccccc21 | inactive
O=C(O)c1ccc(NC2=C/C(=N/S(=O)(=O)c3ccccc3)c3ccccc3C2=O)cc1 | inactive
C[C@H](NC(=O)C1CCC(CNC(=O)[C@@H]2CCCN2C(=O)OC(C)(C)C)CC1)C(=O)O (stereo partly specified) | inactive
NS(=O)(=O)c1ccc(NC(=S)NNC(=O)c2ccc(Br)o2)cc1 | inactive
Cc1nc(NS(=O)(=O)c2ccc(Cl)s2)c2c3c(sc2n1)CCCC3 | inactive
Cc1ccc(C)c(CN2C(=O)CSc3ccc(C(=O)NCCN4CCOCC4)cc32)c1 | inactive
CC(=O)c1ccc(NC(=S)Nc2cccc3cnccc23)cc1 | inactive
CS(=O)(=O)C1=NSC2=NC(=O)/C(=C\c3ccc(OS(=O)(=O)c4ccccc4)cc3)C(=N)N21 | inactive
CCS(=O)(=O)C1=NSC2=NC(=O)/C(=C\c3ccc(OS(=O)(=O)c4ccccc4)c(OC)c3)C(=N)N21 | inactive
O=C1/C(=C\c2cc(Cl)c(O)c(Cl)c2)SC(=S)N1Cc1ccccc1 | inactive
CCOC(=O)c1c(C)[nH]c2c1-c1ccccc1C(=O)C2=O | inactive
N#C/C(=C(/O)c1cc2ccccc2o1)c1nc2ccccc2s1 | inactive
N#C/C(=C(/O)Cc1cccc2ccccc12)c1nc2ccccc2s1 | inactive
CS(=O)(=O)c1ccc2c(c1)sc1nc(=O)c(/C=C3/C=CC(=O)C(O)=C3)c(N)n12 | inactive
S=c1[nH]nc(Cc2sc(-c3ccccc3)nc2-c2ccccc2)o1 | inactive
COc1ccc(C/C(O)=C(\C#N)c2nc3ccccc3s2)cc1 | inactive
COCc1cc(CN2CCCC2)c(O)c2ncccc12 | inactive
O=C1ON=C(c2ccccc2)/C1=C/c1ccc(O)c(O)c1 | inactive
